Measurements taken from PubChem BioAssay (NCI).
This is part of a sample that, as a whole, favours compounds with a hit. Of some 83,000 tested, about 20% had one in any assay.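 Cells were grown in 96-well plates and exposed to the test compound at a single concentration for 48 hours; results are reported as percent growth, with values below 10 considered active.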

Tests used:
Assay in all cases: NCI-60 one-dose screen, 48 h (100 = growth as untreated, 0 = no growth, -100 = all killed)
Conditions in all cases: 10 µM unless noted
NCI-H23 lung = test system: NCI-H23 lung
NCI-H226 lung = test system: NCI-H226 lung
NCI-H322M lung = test system: NCI-H322M lung
HOP-62 NSCLC = test system: HOP-62 NSCLC
NCI-H460 lung = test system: NCI-H460 lung
NCI-H522 lung = test system: NCI-H522 lung
A549/ATCC NSCLC = test system: A549/ATCC NSCLC
786-0 renal = test system: 786-0 renal
DU-145 prostate = test system: DU-145 prostate
K-562 leukemia = test system: K-562 leukemia
MALME-3M melanoma = test system: MALME-3M melanoma
MDA-MB-231 breast = test system: MDA-MB-231 breast
RXF 393 renal = test system: RXF 393 renal
SF-268 CNS = test system: SF-268 CNS
SF-295 CNS = test system: SF-295 CNS
SF-539 CNS = test system: SF-539 CNS
UACC-257 melanoma = test system: UACC-257 melanoma
M14 melanoma = test system: M14 melanoma
HCT-15 colon = test system: HCT-15 colon
COLO 205 colon = test system: COLO 205 colon

Measured: growth

O=C1Nc2ccc(F)cc2/C1=C/c1nc(-c2ccc(F)cc2)n2ccccc12
inactive: NCI-H23 lung 104% | NCI-H226 lung 110% | NCI-H322M lung 124% | HOP-62 NSCLC 96.4% | NCI-H460 lung 99.2% | NCI-H522 lung 108% | A549/ATCC NSCLC 104% | 786-0 renal 114% | DU-145 prostate 74.1% | K-562 leukemia 106% | MALME-3M melanoma 91.3% | MDA-MB-231 breast 80% | RXF 393 renal 108% | SF-268 CNS 81.3% | SF-295 CNS 92.1% | SF-539 CNS 104% | UACC-257 melanoma 104% | M14 melanoma 83.2% | HCT-15 colon 105%

Cc1c(C(N)=O)sc2ncn(CC(=O)Nc3ccc(Cl)cc3)c(=O)c12
inactive: NCI-H23 lung 110% | NCI-H226 lung 105% | NCI-H322M lung 114% | HOP-62 NSCLC 97% | NCI-H460 lung 110% | NCI-H522 lung 141% | A549/ATCC NSCLC 106% | 786-0 renal 104% | DU-145 prostate 126% | K-562 leukemia 96.8% | MDA-MB-231 breast 108% | RXF 393 renal 105% | SF-268 CNS 119% | SF-539 CNS 108% | UACC-257 melanoma 148% | M14 melanoma 103% | HCT-15 colon 117%

Cc1nn(-c2ccccc2)c(Cl)c1C(CC(=O)c1ccc(Cl)cc1)CC(=O)c1ccc(Cl)cc1
inactive: NCI-H23 lung 87.2% | NCI-H226 lung 88.6% | NCI-H322M lung 99% | HOP-62 NSCLC 97.8% | NCI-H460 lung 90.1% | NCI-H522 lung 71.6% | A549/ATCC NSCLC 84.3% | 786-0 renal 81.8% | COLO 205 colon 98.5% | DU-145 prostate 103% | MALME-3M melanoma 94.7% | MDA-MB-231 breast 80.5% | RXF 393 renal 92.2% | SF-268 CNS 91.3% | SF-295 CNS 92.4% | UACC-257 melanoma 100% | M14 melanoma 83.9% | HCT-15 colon 86.6%

Cc1ccccc1-c1cc(Cc2ccccc2O)c(=O)[nH]n1
inactive: NCI-H23 lung 103% | NCI-H226 lung 85.8% | NCI-H322M lung 115% | HOP-62 NSCLC 108% | NCI-H460 lung 115% | NCI-H522 lung 93.3% | A549/ATCC NSCLC 107% | 786-0 renal 98.9% | DU-145 prostate 125% | K-562 leukemia 91.7% | MALME-3M melanoma 151% | MDA-MB-231 breast 90.7% | RXF 393 renal 140% | SF-268 CNS 85.1% | SF-295 CNS 113% | SF-539 CNS 107% | UACC-257 melanoma 122% | M14 melanoma 120% | HCT-15 colon 107%

Cc1[nH]n(C(N)=S)c(=O)c1N=Nc1ccc(F)c(Cl)c1
inactive: NCI-H23 lung 102% | NCI-H226 lung 87% | NCI-H322M lung 110% | HOP-62 NSCLC 92.1% | NCI-H460 lung 114% | NCI-H522 lung 94.6% | A549/ATCC NSCLC 106% | 786-0 renal 95.6% | DU-145 prostate 100% | K-562 leukemia 95.3% | MALME-3M melanoma 110% | MDA-MB-231 breast 89.1% | RXF 393 renal 131% | SF-268 CNS 92.2% | SF-295 CNS 103% | SF-539 CNS 108% | UACC-257 melanoma 124% | M14 melanoma 100% | HCT-15 colon 104%

COc1cc(OC)c2cc(C(=O)O)c(=O)oc2c1
inactive: NCI-H23 lung 96.8% | NCI-H226 lung 96.8% | NCI-H322M lung 79.8% | HOP-62 NSCLC 103% | NCI-H460 lung 95.3% | NCI-H522 lung 97.3% | A549/ATCC NSCLC 123% | 786-0 renal 83.9% | DU-145 prostate 129% | K-562 leukemia 95.1% | MALME-3M melanoma 113% | MDA-MB-231 breast 94.3% | RXF 393 renal 105% | SF-268 CNS 110% | SF-539 CNS 102% | UACC-257 melanoma 76% | M14 melanoma 103% | HCT-15 colon 106%

O=C(c1ccccc1)c1ccccc1Cl
inactive: NCI-H23 lung 100% | NCI-H226 lung 105% | NCI-H322M lung 108% | HOP-62 NSCLC 105% | NCI-H460 lung 104% | NCI-H522 lung 92.4% | A549/ATCC NSCLC 98.9% | 786-0 renal 98.8% | DU-145 prostate 108% | K-562 leukemia 100% | MALME-3M melanoma 102% | MDA-MB-231 breast 105% | RXF 393 renal 111% | SF-268 CNS 109% | SF-295 CNS 110% | SF-539 CNS 100% | UACC-257 melanoma 97.8% | M14 melanoma 101% | HCT-15 colon 104%

CCSc1nnc2n(Cc3ccccc3)c(=O)c3c(C)c(C(N)=O)sc3n12
inactive: NCI-H23 lung 110% | NCI-H226 lung 93.8% | NCI-H322M lung 102% | HOP-62 NSCLC 101% | NCI-H460 lung 109% | NCI-H522 lung 96% | A549/ATCC NSCLC 97% | 786-0 renal 105% | COLO 205 colon 121% | MALME-3M melanoma 105% | MDA-MB-231 breast 103% | RXF 393 renal 103% | SF-268 CNS 95.1% | SF-295 CNS 91.4% | UACC-257 melanoma 100% | M14 melanoma 112%
